# For part of these data: Potency and affinity values are given separately.
# Assays:
# Design in all cases: scale not given: direction of the effect not stated beside the values
# [1] = biological target: Protein translocase subunit SecA (Escherichia coli (strain K12)) (UniProt P10408); experiment: Assay to Identify E. coli SecA ATPase Inhibitors; format: functional; conditions: 30 µM
# [2] = biological target: T1, Ubiquitin-activating enzyme e1, putative (Leishmania donovani (strain BPK282A1)) (UniProt E9BSI1); experiment: Leishmania donovani Ubiquitin Activating Enzyme (LdE1); format: functional; conditions: 30 µM
# T1 sequence (whole entry): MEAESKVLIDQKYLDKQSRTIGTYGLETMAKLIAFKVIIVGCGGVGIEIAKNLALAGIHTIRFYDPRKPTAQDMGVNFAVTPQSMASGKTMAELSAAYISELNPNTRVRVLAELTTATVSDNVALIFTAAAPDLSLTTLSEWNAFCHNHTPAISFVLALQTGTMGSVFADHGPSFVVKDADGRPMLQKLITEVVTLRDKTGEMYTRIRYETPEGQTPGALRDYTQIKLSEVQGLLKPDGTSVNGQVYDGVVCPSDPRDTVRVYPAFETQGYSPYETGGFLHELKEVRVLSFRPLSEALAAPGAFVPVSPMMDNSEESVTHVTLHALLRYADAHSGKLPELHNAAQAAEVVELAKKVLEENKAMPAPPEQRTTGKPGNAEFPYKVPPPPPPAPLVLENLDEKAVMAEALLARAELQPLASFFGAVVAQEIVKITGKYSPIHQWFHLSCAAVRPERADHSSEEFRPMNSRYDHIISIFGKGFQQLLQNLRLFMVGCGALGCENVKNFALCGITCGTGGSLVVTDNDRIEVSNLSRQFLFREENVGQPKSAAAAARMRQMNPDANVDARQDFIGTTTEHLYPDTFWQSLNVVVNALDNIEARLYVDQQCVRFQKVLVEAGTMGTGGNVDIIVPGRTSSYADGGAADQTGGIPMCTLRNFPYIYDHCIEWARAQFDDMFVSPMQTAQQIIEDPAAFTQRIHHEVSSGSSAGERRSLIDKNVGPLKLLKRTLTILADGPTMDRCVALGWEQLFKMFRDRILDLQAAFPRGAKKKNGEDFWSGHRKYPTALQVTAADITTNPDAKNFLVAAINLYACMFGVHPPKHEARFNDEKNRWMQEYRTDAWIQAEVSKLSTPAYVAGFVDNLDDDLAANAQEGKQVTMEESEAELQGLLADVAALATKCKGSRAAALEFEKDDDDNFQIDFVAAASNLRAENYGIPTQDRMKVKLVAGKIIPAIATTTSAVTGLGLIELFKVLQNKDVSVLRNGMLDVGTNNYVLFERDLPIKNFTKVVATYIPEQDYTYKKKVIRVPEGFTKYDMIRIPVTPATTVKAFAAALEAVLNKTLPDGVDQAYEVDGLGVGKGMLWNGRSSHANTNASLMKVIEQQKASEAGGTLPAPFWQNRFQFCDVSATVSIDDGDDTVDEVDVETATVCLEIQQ
# [3] = biological target: T2, Aspartate--tRNA(Asp/Asn) ligase (Mycobacterium tuberculosis (strain ATCC 25618 / H37Rv)) (UniProt P9WFW3); experiment: Assay for Asp RNA synthetase-1 from Mycobacterium tuberculosis; format: functional; conditions: 30 µM; note: in the data most compounds retested in dose-response had high values
# T2 sequence (whole entry): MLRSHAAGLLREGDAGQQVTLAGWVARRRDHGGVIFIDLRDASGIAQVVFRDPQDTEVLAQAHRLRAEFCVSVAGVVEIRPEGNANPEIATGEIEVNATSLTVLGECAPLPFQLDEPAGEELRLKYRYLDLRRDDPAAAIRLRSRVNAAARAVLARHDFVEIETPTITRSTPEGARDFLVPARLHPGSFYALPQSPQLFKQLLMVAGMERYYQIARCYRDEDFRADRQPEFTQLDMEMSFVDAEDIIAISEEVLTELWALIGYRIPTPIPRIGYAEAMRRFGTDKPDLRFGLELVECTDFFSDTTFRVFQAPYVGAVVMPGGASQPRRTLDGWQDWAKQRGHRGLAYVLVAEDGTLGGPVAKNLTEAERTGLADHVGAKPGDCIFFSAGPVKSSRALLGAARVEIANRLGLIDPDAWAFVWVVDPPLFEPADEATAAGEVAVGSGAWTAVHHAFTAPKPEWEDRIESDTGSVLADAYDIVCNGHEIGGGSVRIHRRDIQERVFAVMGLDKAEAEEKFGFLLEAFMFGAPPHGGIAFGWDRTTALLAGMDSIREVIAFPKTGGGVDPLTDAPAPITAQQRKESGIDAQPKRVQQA
# [4] = biological target: AMP-activated protein kinase, AMPK (Homo sapiens) (UniProt P54646+O43741+P54619+Q9UGJ0+Q9Y478+Q13131+Q9UGI9); experiment: AMP-dependent Kinase enzyme assay. An in vitro enzyme assay that detects ADP turnover that is directly proportional to AMPK activity. This uses naive AMPK that is activated during the assay with MK-8722; format: functional; conditions: 30 µM
# [5] = biological target: Sialic acid-binding Ig-like lectin 9 (Homo sapiens) (UniProt Q9Y336); experiment: Hs-Siglec9 ALPHAscreen SOP 20170721; conditions: 10 µM
# Sialic acid-binding Ig-like lectin 9 (Homo sapiens), sequence (Q9Y336 whole entry): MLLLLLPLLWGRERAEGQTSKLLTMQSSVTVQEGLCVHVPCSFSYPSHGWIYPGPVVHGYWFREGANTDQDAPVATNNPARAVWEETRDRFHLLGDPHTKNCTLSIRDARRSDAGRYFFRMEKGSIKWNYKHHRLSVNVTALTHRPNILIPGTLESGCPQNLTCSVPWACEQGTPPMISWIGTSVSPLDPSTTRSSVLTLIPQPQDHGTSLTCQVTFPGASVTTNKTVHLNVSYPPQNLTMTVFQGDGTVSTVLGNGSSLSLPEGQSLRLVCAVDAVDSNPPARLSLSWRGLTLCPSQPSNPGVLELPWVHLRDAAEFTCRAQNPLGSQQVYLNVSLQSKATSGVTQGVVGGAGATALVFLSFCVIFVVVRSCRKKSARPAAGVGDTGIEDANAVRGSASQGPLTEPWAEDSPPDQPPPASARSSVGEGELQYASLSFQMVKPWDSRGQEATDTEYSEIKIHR
# Trypanosoma cruzi = experiment: Trypanosoma cruzi phosphomannomutase and mannose-1-phosphate guanylyltransferase assay; format: functional; conditions: 10 µM
# [6] = biological target: T3, Arginase-2, mitochondrial (Homo sapiens) (UniProt P78540); experiment: in vitro enzyme assay to detect the production of urea directly proportional to the activity of Arginase II; format: functional; conditions: 33.3 µM; note: in the data most compounds retested in dose-response had high values
# T3 sequence (whole entry): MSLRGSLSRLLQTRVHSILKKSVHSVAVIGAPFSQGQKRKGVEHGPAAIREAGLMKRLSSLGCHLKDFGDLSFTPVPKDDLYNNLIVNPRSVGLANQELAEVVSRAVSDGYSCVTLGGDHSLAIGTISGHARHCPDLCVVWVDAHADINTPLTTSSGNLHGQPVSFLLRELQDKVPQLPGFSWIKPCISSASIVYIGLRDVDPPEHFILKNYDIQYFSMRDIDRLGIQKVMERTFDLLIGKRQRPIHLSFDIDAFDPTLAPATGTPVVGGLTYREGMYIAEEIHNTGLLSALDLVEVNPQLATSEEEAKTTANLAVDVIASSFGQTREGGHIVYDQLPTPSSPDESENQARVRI
# [7] = biological target: T4, Proteasome subunit beta (Trypanosoma cruzi) (UniProt O96673); experiment: Trypanosoma cruzi proteasome chymotrypsin-like activity (TcProtChymo) assay.; note: in the data most compounds retested in dose-response had high values; format: functional; conditions: 9.37 µM
# T4 sequence (whole entry): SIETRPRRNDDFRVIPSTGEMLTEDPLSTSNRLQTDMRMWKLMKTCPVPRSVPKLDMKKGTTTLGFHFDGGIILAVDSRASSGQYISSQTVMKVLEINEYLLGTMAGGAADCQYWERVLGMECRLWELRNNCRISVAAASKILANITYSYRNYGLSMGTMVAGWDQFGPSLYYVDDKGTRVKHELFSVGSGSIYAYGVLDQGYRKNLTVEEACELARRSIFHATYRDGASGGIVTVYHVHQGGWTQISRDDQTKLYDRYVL
# Homo sapiens = organism: Homo sapiens; experiment: To identify inhibition of the IFN signalling (Jak-Stat) pathway via expression of an eGFP reporter gene under the control of an IFN-stimulated response element (ISRE) containing MxA promoter.; format: functional; conditions: 30 µM
# [8] = biological target: Shiga toxin 2 (Escherichia coli O157:H7) (UniProt P09385+P09386); experiment: E. coli 0.157:H7 Shiga Toxin SOP - stx2 screening assay; format: functional; conditions: 30 µM
# [9] = biological target: T5, Tyrosyl-tRNA synthetase, putative (Trypanosoma cruzi (strain CL Brener)) (UniProt Q4DSP6); experiment: Trypanosoma cruzi tyrosyl tRNA synthetase (TcYRS) _High Tyrosine SOP; format: functional; conditions: 30 µM; note: in the data most compounds retested in dose-response had high values
# T5 sequence (whole entry): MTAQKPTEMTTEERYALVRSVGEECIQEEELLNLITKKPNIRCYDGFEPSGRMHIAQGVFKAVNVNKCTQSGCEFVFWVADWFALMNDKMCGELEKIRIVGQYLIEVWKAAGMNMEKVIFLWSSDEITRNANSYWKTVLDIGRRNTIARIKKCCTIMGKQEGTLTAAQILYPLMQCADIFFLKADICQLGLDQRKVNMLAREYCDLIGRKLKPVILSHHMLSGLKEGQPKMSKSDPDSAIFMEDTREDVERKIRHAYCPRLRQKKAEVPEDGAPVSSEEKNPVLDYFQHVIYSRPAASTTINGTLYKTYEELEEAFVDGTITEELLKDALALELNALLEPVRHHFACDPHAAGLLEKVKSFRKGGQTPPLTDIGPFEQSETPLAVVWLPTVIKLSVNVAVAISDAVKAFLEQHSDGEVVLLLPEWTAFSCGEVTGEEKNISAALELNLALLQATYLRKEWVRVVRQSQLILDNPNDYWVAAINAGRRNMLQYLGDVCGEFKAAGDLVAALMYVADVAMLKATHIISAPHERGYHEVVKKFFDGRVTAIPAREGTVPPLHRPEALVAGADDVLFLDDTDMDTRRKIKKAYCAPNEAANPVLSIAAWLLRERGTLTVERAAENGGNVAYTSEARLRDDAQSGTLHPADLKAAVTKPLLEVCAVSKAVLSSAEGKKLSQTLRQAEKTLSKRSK
# [10] = biological target: T5, Tyrosyl-tRNA synthetase, putative (Trypanosoma cruzi (strain CL Brener)); experiment: Trypanosoma cruzi tyrosyl tRNA synthetase (TcYRS) SOP; format: functional; conditions: 30 µM
# [11] = biological target: Chromo domain-containing protein 1 (Saccharomyces cerevisiae (strain ATCC 204508 / S288c) (Baker's yeast)) (UniProt P32657); experiment: ScCHD-1 Enzyme Inhibition Assay; format: functional; conditions: 30 µM; note: in the data most compounds retested in dose-response had high values
# Chromo domain-containing protein 1 (Saccharomyces cerevisiae (strain ATCC 204508 / S288c) (Baker's yeast)), sequence (P32657 whole entry, the tested form may be a part): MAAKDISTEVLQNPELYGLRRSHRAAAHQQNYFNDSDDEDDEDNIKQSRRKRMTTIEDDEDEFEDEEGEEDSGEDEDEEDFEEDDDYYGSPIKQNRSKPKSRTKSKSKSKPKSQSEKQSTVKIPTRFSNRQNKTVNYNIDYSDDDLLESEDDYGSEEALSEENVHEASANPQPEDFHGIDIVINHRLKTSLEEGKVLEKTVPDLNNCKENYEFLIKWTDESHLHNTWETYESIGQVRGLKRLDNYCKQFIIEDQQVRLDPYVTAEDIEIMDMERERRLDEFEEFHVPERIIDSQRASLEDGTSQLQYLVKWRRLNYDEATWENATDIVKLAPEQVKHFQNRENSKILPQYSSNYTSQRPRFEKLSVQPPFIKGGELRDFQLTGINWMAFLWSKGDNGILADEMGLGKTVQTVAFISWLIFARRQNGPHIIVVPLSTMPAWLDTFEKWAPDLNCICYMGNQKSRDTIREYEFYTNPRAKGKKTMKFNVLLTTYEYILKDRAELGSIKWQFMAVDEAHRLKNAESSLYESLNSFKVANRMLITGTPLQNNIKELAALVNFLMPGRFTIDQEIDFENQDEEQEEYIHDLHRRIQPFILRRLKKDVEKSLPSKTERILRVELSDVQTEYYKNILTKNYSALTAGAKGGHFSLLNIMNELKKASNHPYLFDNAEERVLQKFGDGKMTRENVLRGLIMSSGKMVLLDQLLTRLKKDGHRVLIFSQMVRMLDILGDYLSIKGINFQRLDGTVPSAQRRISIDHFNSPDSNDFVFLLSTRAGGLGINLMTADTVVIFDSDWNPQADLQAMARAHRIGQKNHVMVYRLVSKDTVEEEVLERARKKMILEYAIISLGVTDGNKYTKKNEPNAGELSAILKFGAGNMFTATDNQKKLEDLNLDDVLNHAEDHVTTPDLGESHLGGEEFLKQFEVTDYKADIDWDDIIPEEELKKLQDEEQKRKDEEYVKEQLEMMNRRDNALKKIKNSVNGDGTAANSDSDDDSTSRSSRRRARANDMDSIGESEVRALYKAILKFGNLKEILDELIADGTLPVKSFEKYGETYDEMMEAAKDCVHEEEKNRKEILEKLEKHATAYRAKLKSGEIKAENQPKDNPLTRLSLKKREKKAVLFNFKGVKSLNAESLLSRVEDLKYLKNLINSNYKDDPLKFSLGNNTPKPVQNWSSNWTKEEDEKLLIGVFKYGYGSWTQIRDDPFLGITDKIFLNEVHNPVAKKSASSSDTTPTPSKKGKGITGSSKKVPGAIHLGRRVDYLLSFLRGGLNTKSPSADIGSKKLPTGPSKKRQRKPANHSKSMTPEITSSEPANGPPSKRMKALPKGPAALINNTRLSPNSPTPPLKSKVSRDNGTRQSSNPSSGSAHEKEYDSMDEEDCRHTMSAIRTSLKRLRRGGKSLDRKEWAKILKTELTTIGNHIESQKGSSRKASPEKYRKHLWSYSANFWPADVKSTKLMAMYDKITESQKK
# Protein translocase subunit SecA (Escherichia coli (strain K12)), sequence (P10408 whole entry): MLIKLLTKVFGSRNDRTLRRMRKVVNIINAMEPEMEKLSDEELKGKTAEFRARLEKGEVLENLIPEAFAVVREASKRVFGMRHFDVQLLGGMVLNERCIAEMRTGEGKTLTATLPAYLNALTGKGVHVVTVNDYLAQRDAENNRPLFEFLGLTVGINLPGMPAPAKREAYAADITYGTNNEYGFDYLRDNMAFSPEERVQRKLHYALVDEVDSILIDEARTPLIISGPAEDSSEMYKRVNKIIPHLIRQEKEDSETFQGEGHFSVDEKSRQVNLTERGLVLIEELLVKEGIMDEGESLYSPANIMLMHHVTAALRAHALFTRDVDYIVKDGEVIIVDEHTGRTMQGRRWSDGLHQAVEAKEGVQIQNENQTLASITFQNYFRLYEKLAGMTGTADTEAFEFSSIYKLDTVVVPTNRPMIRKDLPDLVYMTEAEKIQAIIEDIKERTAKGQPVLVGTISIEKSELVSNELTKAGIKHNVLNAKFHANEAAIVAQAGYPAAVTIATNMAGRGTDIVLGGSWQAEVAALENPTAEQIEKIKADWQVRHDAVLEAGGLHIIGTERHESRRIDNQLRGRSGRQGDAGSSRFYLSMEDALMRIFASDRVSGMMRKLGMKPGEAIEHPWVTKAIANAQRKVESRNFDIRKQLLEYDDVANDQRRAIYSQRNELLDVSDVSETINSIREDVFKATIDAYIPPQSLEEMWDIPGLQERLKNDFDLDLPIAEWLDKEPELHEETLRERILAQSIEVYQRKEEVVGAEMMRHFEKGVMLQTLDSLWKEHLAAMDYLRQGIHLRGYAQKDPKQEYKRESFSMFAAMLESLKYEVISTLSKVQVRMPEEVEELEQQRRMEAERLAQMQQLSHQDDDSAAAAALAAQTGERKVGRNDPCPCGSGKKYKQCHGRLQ
Compound,Percent Effect [1],Percent Effect [2],Percent Effect [3],Percent Effect [4],Percent Effect [5],Percent Effect (Trypanosoma cruzi),Percent Effect [6],Percent Effect [7],Percent Effect (Homo sapiens),Percent Effect [8],Percent Effect [9],Percent Effect [10],Percent Effect [11]
Cc1n[nH]c2c1C(c1ccc(O)c(Cl)c1)SCC(=O)N2 (configuration not stated),-3.6%,4%,-0.755%,21.6%,4.97%,-3.73%,-6.16%,5.18%,10.7%,-29.6%,9.52%,15.4%,-4.99%
CN(C)[C@@H]1CCN(C(=O)Cc2ccc(F)cc2)[C@H]1Cc1cnn(C)c1,-0.511%,13.3%,7.04%,9.81%,-9.25%,-4.72%,-1.63%,12.8%,-1.72%,-6.42%,3.19%,6.41%,1.98%
CC(Cn1cccn1)NCc1nc(-c2cccs2)no1 (configuration not stated),-4.32%,5.26%,-3.4%,-6.35%,2.35%,3.08%,-2.88%,5.67%,-9.95%,4.43%,4.43%,16.1%,-2.61%
Cc1cccc(C(=O)N2C[C@@H]3OCCN(C(C)C)[C@@H]3C2)n1,-0.342%,0%,2.88%,1.78%,5.46%,1.74%,-50%,5.81%,-20.9%,-1.16%,-26%,2.5%,0.0349%
Cn1c(=O)n(C)c2cc(C3SCC(=O)Nc4ccsc43)ccc21 (configuration not stated),-5.92%,6.67%,-5.4%,-13.6%,-2.48%,7.27%,-11.8%,12.9%,37.1%,-33.2%,4.23%,12.8%,-7.83%
CCn1cc(CN2CCCN(C(=O)Cc3ccc(C)nc3)CC2)cn1,-6.08%,10.4%,-1.87%,0.798%,5.82%,6.76%,-3.58%,5.09%,-17.1%,1.69%,-1.91%,9.41%,-14.6%
CN1CCCC(c2n[nH]c3ncccc23)C1 (configuration not stated),-3.58%,-1.35%,-7.01%,6.99%,2.48%,-0.198%,-0.232%,5.93%,-5.01%,1.35%,2.15%,1.3%,6.39%
Cc1cc(N2CCN3CCCCC3C2)n2nc(C)c(C)c2n1 (configuration not stated),-1.84%,6.94%,-12.4%,-4.39%,-5.54%,-2.43%,-0.442%,14.7%,-15.5%,4.77%,4.21%,10.3%,-3.52%
Cn1cc(N2CCC3(CCN(Cc4cccnc4)C3)C2=O)cn1 (configuration not stated),1.77%,5.41%,-4.84%,7.18%,-13.3%,-4.79%,1.59%,25.1%,2.62%,-17%,0%,10.3%,-1.3%

# Reference: ChEMBL document CHEMBL3988442, “University of Dundee, Small-Polar-MMV Screening Library” (2021)
